High-throughput results as filed in PubChem BioAssay.
M1 ag: human M1 muscarinic receptor agonists, primary screen, Fluo-8 calcium fluorescence, CHO-K1 cells, HTS. activation, % at 3 µM. Muscarinic acetylcholine receptor M1 (Homo sapiens), P11229. CHO-K1 hM1, agonist mode; 0% DMSO, 100% acetylcholine EC100. AID 588814, 2011. 360,000 compounds, 0.33% hits;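 active = activation above the run's mean compound activation plus 3 SD, cut at about 16% in these data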;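 also: peak over basal fluorescence ratio within a 140 s kinetic read after compound addition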
Target sequence (P11229 whole entry, looked up): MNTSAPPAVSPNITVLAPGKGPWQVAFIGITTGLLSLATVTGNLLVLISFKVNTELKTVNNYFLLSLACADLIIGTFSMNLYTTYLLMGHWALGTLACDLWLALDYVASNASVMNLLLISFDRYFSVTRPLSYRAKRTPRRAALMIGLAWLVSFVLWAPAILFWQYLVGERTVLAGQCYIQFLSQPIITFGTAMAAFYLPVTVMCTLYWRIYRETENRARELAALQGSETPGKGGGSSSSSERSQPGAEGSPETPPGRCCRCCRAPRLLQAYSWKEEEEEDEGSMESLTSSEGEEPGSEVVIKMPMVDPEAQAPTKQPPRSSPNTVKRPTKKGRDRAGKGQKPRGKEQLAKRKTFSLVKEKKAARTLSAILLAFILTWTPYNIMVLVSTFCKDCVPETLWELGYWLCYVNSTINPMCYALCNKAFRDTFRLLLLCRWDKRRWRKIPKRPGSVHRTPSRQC
M1 PAM: human M1 muscarinic receptor positive allosteric modulators, primary screen, CHO-K1 cells, Fluo-8 calcium fluorescence, 1536-well; activation, % at 3 µM; Muscarinic acetylcholine receptor M1 (Homo sapiens), P11229; CHO-K1 hM1, ACh EC20; 0% = ACh EC20, 100% = maximal ACh; 360,000 compounds, 0.088% hits; in the data active = activation above about 19%, passing the limit was not always enough
M1 ag parental: counter-screen for M1 agonists: effect in parental CHO-K1 cells. activation, % at 3 µM. Fluo-8 calcium fluorescence; scaled to maximal ATP response, vehicle zero. 360,000 compounds, 0.48% hits; in the data active = activation above about 15%;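 also: untransfected CHO-K1 host cells lacking M1 receptor as counterscreen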
CHRM1 antagonist: human M1 muscarinic receptor antagonists, primary screen, CHO-K1 cells, Fluo-8 calcium fluorescence, 1536-well; CHO-K1 hM1, ACh EC80 antagonist; inhibition, % at 3 µM; Muscarinic acetylcholine receptor M1 (Homo sapiens), P11229; 360,000 compounds, 1.3% hits; AID 588852, 2011;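 active = percent inhibition above its own plate's cutoff, namely the mean of that plate's compound wells plus 3 SD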;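 also: peak over basal fluorescence ratio during 140 s after agonist addition; 0% = ACh EC80 plus DMSO and 100% = DMSO alone without agonist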
M1 PAM parental: nonselective calcium activators in parental CHO-K1 cells, primary screen, counter-screen for M1 PAM project, cell-based, Fluo-8 calcium fluorescence, full deck, 1536-well; 360,000 compounds, 0.02% hits; ATP EC20; 0% at ATP EC20, 100% at ATP max; activation, % at 3 µM;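 active = activation above the run cutoff, the mean activation of all test compounds plus 3 SD, cut at about 40% in these data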;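 also: peak over basal fluorescence ratio in a 140 s read after ATP addition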
CHO-K1 Ca antag: M1 antagonist counterscreen hit in parental CHO-K1 cells | 360,000 compounds, 0.6% hits | inhibition, % at 3 µM | ATP-induced calcium, Fluo-8 fluorescence | AID 602250;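 active = inhibition above a per-plate cutoff, the plate's mean sample inhibition plus 3 SD, cut at about 24% in these data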;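 also: 0% = DMSO plus EC80 ATP and 100% = DMSO alone without ATP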
The depositor's hits bear a star; x = no result shown. Hits are enriched below; roughly 2.3% of the tested compounds scored in any of these assays.

SMILES | M1 ag | M1 PAM | M1 ag parental | CHRM1 antagonist | M1 PAM parental | CHO-K1 Ca antag
CN(C(=O)Cn1cc(C(F)(F)F)cc(Cl)c1=O)C1CCS(=O)(=O)C1 (stereo not given) | -3 | 9 | 0 | -9 | -6 | 1
CCc1nn(CC(=O)NCCCN2CCN(CC)CC2)c(=O)c2cc3occc3n12 | -2 | 24* | 2 | -19 | 3 | -11
O=C(NCCN1CCOCC1)c1ccc2c(c1)N(Cc1ccc(Cl)cc1)C(=O)CS2 | -11 | -29 | 3 | 28* | -3 | -23
Cc1nc2ccccc2nc1OCC(=O)Nc1cc(C(F)(F)F)ccc1N1CCOCC1 | -2 | -9 | 2 | -13 | -1 | 12
CCOc1ccccc1NC(=O)CN(c1ccc(C)cc1)S(=O)(=O)c1c(C)n[nH]c1C | -6 | -24 | 0 | 20* | 20 | -12
COc1cccc(N(C(=O)c2ccco2)C(C(=O)NC2CCCC2)c2cccnc2)c1 (stereo not given) | 0 | -3 | 0 | 15 | -7 | 24*
CCn1c(SCC(=O)Nc2ccc(OC)cc2OC)nc2nc3c(cc2c1=O)COC(C)(C)C3 | -5 | 0 | 2 | 2 | 1 | -1
CCCNC(=O)C1(C)CCN(C(=O)c2ccc3c(c2)CCO3)C1 (stereo not given) | 5 | 31* | 0 | -38 | 8 | -1
COc1ccc(CC(=O)NC(=S)Nc2ccc(S(N)(=O)=O)cc2)cc1 | 30* | -1 | 14 | 0 | 7 | -4
COc1ccc(Cn2c(-c3ccc(OC)cc3)n[nH]c2=S)cc1 | -4 | 11 | 1 | -18 | 17 | -5
O=C(N/N=C/c1cccc([N+](=O)[O-])c1)C1CC1c1ccccc1 (stereo not given) | -7 | 3 | 0 | 8 | -3 | 17
c1ccc(C(c2ccccc2)N2CCN(C(c3ccccn3)c3nnnn3C3CCCC3)CC2)cc1 (stereo not given) | -5 | -2 | 0 | 6 | -7 | -4
OCC#CCSc1nnc(-c2ccncc2)o1 | -4 | 5 | -1 | 7 | 4 | 37*
Cc1cccc(C)c1-n1nnnc1C(c1ccccc1)N1CCN(C/C=C/c2ccccc2)CC1 (stereo not given) | -7 | -26 | 0 | 61* | 7 | -7
COc1cccc(C(=O)/C=C2\Sc3ccccc3N2C)c1 | -4 | 12 | 0 | 1 | -11 | 24*
Cc1ccc(S(=O)(=O)N2C[C@H]3n4c(=O)ccc(=O)n4C[C@H](OC(=O)NCC4CCCCC4)[C@@]3(O)C2)cc1 | -7 | 4 | 0 | 4 | 25 | -18
C[n+]1c(/C=C/c2ccc(O)cc2)ccc2ccccc21 | -9 | 0 | -1 | 0 | 12 | -9
CCOC(=O)[C@]12CCC=C1N(Cc1ccc3c(c1)OCO3)C(=O)[C@H](CC(=O)NCc1ccc(C)o1)C2 | x | x | 0 | x | 8 | -1
CCN(CC)S(=O)(=O)c1cccc(NC(=O)CNc2cccc(S(=O)(=O)N3CCOCC3)c2)c1 | -2 | -8 | 8 | 33* | -16 | 11
O=C(O)C1CCCN1c1nc(-c2ccc(Cl)c(Cl)c2)cc(C(F)(F)F)n1 (stereo not given) | -4 | 1 | 1 | -2 | 10 | -17
Cc1cccc(N2C(=O)c3cccc4c(N(C)CCO)ccc(c34)C2=O)c1 | 23* | -14 | 20* | 11 | -7 | 10
COc1ccc(S(=O)(=O)N2CCCCCC2)cc1C(=O)N(C)Cc1ccc(F)cc1 | -2 | 25* | 1 | -17 | 3 | -10
CCN(C(=O)Cn1nc(C)c([N+](=O)[O-])c1C)c1c(N)n(Cc2ccccc2)c(=O)[nH]c1=O | -3 | -3 | 1 | 7 | 0 | 1
CCOc1ccccc1C1C(C#N)=C(N)Oc2cc(C)n(Cc3ccccn3)c(=O)c21 (stereo not given) | -1 | 10 | -1 | -3 | -7 | 32*
O=C(Nc1ccc(S(=O)(=O)N2CCCCC2)cc1)C1CC(=O)N(c2ccc(Cl)cc2)C1 (stereo not given) | -3 | 15 | 0 | -19 | 18 | -8
SMILES | M1 ag | M1 PAM | M1 ag parental | CHRM1 antagonist | M1 PAM parental | CHO-K1 Ca antag
Cn1c(CC(=O)Nc2ccc(Cl)c(Cl)c2)nnc1SCC(=O)NCc1ccccc1 | -1 | 4 | 0 | 5 | -9 | -9
CCN(CC(=O)Nc1ccc(OC)cc1)C(=O)c1ccc(NS(=O)(=O)c2ccc(C(C)=O)cc2)cc1 | 0 | 13 | 0 | -10 | 0 | 1
CSc1cccc(N2CC(C(=O)N(CC(C)C)c3c(N)n(Cc4ccccc4)c(=O)[nH]c3=O)CC2=O)c1 (stereo not given) | -2 | 6 | 0 | -8 | -3 | 2
COc1ccc(S(=O)(=O)N2CCC(C(=O)NC(c3nc4ccccc4[nH]3)C(C)C)CC2)cc1 (stereo not given) | -5 | -2 | 1 | 4 | -4 | 23
CCOc1cccc(-c2c(C(=O)N/N=C/c3ccsc3)nnn2-c2nonc2N)c1 | 19* | 16 | 2 | -5 | 19 | -12
CCOCCNC(=O)c1ccccc1C(=O)NCCOCC | -3 | 7 | 0 | -8 | -3 | 30*
Cc1ccc(S(=O)(=O)N2CCOCC2)cc1NC(=O)CSCc1c(C)noc1C | -2 | 6 | 1 | -10 | 7 | -15
COc1ccc(C(=O)C2CCCN(Cc3cccc4c3OCO4)C2)cc1OC (stereo not given) | -13 | -32 | 0 | 29* | 9 | -8
Cc1ccc(C(=O)N2CCc3cc4c(cc3C2C)OCCCO4)cc1 (stereo not given) | -4 | -12 | 5 | 13 | 17 | -16
CCC(C#CCN1CCCCC1)(CC)OCCC#N | -6 | -22 | 0 | 63* | 15 | -15
CCN(CC)CC#CCOC(c1ccccc1)c1ccccc1 | -5 | -23 | 1 | 94* | 24 | -15
CC(=O)c1ccc(S(=O)(=O)Nc2ccc(C(=O)NCC(c3cccs3)N3CCOCC3)cc2)cc1 (stereo not given) | -2 | 4 | 1 | -14 | 15 | -12
N#C/C(=C/c1ccc(-c2ccc(S(N)(=O)=O)cc2)o1)c1nc2ccccc2s1 | 54* | -22 | 30* | 60* | -6 | 41*
CN1CCN(c2ccc(C(F)(F)F)cc2NC(=O)c2ccco2)CC1 | -4 | -3 | 2 | 3 | 10 | -11
COc1ccc(Cl)cc1NC(=S)N(Cc1ccc(C(=O)O)cc1)Cc1ccc(OC)c(OC)c1 | -6 | -3 | 1 | 25 | 16 | -3
O=C1CC(c2ccc(O)c(O)c2)Oc2cc(O)cc(O)c21 (stereo not given) | 2 | 15 | 0 | -11 | -12 | 12
CN(C(=O)COC(=O)c1ccc(S(=O)(=O)N2CCCCCC2)cc1)c1ccccc1 | -7 | 6 | 1 | -12 | 17 | -20
CC(C)CCOc1ccc(C(=O)NCC(c2ccco2)N(C)C)cc1 (stereo not given) | -12 | -30 | -1 | 28* | 7 | -4
Nc1nc(CN2CCN(c3ccccc3F)CC2)nc(Nc2ccccc2)n1 | 1 | 1 | 0 | 4 | -3 | 31*
CN(Cc1cnn(-c2ccc(F)cc2)c1)C(=O)[C@H]1O[C@@H](n2cnc3c(N)ncnc32)[C@H](O)[C@@H]1O | -2 | -4 | 1 | -10 | 12 | -15
O=C(NNc1ccccc1Br)C(O)(c1cccc(C(F)(F)F)c1)c1cccc(C(F)(F)F)c1 | -9 | -22 | 5 | 36* | 11 | 6
